# Test system: RARb:RXRa (NR concentration 270 nM, RXRa partner concentration 90 nM)
# Experiment: PBM binding z-score (relative to random genomic background probes); higher = stronger binding; sequences stand for … in GC…GCGATTGACAGCGTAGAATGAAGG
# Method in brief: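 Random background probes are the reference for binding z-scores. These scores derive from regression-normalized fluorescence on custom Agilent 4×180K protein-binding microarrays incubated 1 h with ligand-free nuclear receptor dimers. Binding was detected with antibodies against each partner (one per run).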
row,Sequence,PBM binding z-score
1,TCAGACAGGTGAAGGTAACTAAGGTACGCAGTCG,1.24
2,TCTAGCAGGCCAGAGGGTCACACAAGAGGTACGG,2.62
3,CCTACTGGGCCATTCAGATGTCATTGATCATATG,0.127
4,TCTGCTAGATCAGTTGGTCAGCTAACGAGCTGCC,-0.199
5,TATACAGGGACAAAGGCCAGAGTACGAATGTCGA,1.54
6,ATCTCTAGGTAAAGTTCAGGGAAAGATCGATAGA,2.99
7,AGAATGAGGTTACCAAAGATCAGGGACACGCTTG,2.14
8,TCTAGTAGTTGATTAGGGCAACCGAAACAGCGGA,0.581
9,TCGAGTAGGATACCAATGGGGCATTCAGCTTTCT,-0.402
10,GCTGCTAGGTCAACTGATGATCAGCTAAAGCTCG,4.25
11,GCGACTGGGGCATCAGCCGGTTACCATAACTTAA,0.332
12,TCATATAGGTAAATGCTAGGTGAGAGTCCGATCT,0.218
13,CGAACTAGGTCATTGTCAGGACAGTGAATAGTAA,3.48
14,CGTCAAAGTTCATCTAAGGTAACGTAAAGCACGC,4.78
15,AATAGAGGGTCATCGTAGGCCAGAGTACGCACAG,4.25
16,TCGGGTAGGTTAGTCGGGGCATTCAGCCAACATA,1.21
17,CCTAGCAGGCCAGGGTAACTCAAGCATTTCGCTT,-0.102
18,TCTGCTAGGTCAGTTGGTGAGCTAACGAGCTGCC,3.16

# Reference: the supplement of paper PMC6555819
